# Results from PubChem BioAssay AID1053126 (Broad Institute, 2014).
# Potency and affinity values are given separately. Active and inactive are the calls of the source.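 Rule for the calls: active = cell killing with a fitted half-effect concentration at or below twice the top valid dose; inconclusive = flat curve with 30 to 70 percent drop, or poor fit; inactive = the rest.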
# Assay: viability loss in HEK293T kidney cells – cell-based, ATP luminescence, cherry-pick, set 6, cytotoxicity control, dose response (AID 1053126)
# Details: CellTiter-Glo ATP luminescence, 72 h; series mostly up to 26 µM
row,SMILES,outcome
1,Cc1c(O)ccc2cc(S(=O)(=O)c3ccccc3)c(=O)oc12,inactive
2,O=[N+]([O-])c1cccc(Nc2c3ccccc3nc3ccccc23)c1,inactive
3,CCOC1=NN(c2ncc(C(F)(F)F)cc2Cl)C(=O)C1,inactive
